# Source: PubChem BioAssay
# MRP1 act = activates MRP-1. H69AR cells + doxorubicin, viability rescue, CellTiter-Glo. viability increase, % at 10 µM. 140,000 tested, 0.61% active;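 active = viability gain under doxorubicin at or above a set limit, the compound median plus 3 SD, cut at about 4.7% in these data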;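 note: MRP-1 overexpressing cells given doxorubicin 25 µM after compound pretreatment; 18-22 h compound pretreatment then 72 h with doxorubicin before readout; 0% = doxorubicin-only wells and 100% = vehicle-treated cells without doxorubicin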
# MRP reversal = compounds reversing MRP-mediated drug resistance | H69AR cells + 2 uM doxorubicin, CellTiter-Glo, 72 h | differential viability (reversal), % at 10 µM | 85,000 tested, 0.04% active | AID 602;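 active = viability drop by adding the cancer drug above about 55%, with treated viability meeting a 40% cutoff, limit read from the data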;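 note: viability without doxorubicin minus viability with 2 µM doxorubicin for each compound; larger differential means the compound sensitizes cells more to doxorubicin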
# Starred values were filed as active, the others as inactive; . = not tested or not shown. Sampled rows, rich in hits. Any-hit rate of the full collection: about 0.65%.
SMILES,MRP1 act,MRP reversal
O=C(N/N=C/c1c(O)ccc2ccccc12)c1[nH]ncc1Br,0,.
CN1CCN(C(=S)c2ccc(-c3cccc(Cl)c3Cl)o2)CC1,0,.
CN1C(=S)N(c2ccccc2)C(=O)/C1=C/c1ccco1,-2,.
O=C(Nc1ccc2cn[nH]c2c1)c1ccc(Cl)c(S(=O)(=O)N2CCOCC2)c1,-3,.
CCOC(=O)C1=C(C)NC(C)=C(C(=O)OC)C1c1cccc(Cl)c1Cl (stereo not given),-1,-3
COc1ccc(Cl)cc1NC(=O)CSc1nnc(COc2ccccc2)n1C,2,-20
CC1CN(C(=S)NC(=O)c2ccco2)CC(C)O1 (stereo not given),0,.
Cc1ccc(OCC(=O)Nc2ccc(F)cc2)cc1C,0,1
CC1CCCCN1C(=O)C12CCC(C)(/C(=N/O)C1)C2(C)C (stereo not given),-2,-2
O=C(c1ccco1)n1nc(NCc2ccccc2)nc1NCc1ccccc1,0,-3
Cc1ccc(C(=O)Nc2nc(C)c(C)s2)o1,0,4
COC(=O)C1=C(C)N(CCc2cc(OC)c(OC)c(OC)c2)C(=O)N[C@H]1c1ccc(Br)cc1,-4,.
Cc1ccc(NC2=CC(=O)CC(c3ccc(Cl)cc3)C2)cc1 (stereo not given),4.7*,.
CN(C(=O)c1ccc(Cl)cc1)C1=CCCCC1CCC#N (stereo not given),-2,15
Cc1ccc(O)c(/C=N/NC(=O)c2[nH]ncc2Br)c1,4.9*,.
Cc1ccsc1/C=N/NC(=O)Cc1cccn1C,-2,.
CC(C)CC(=O)OC1C(N2CCOCC2)c2c(ccc(/C=C/C(=O)N3CCOCC3)c2O)OC1(C)C (stereo not given),-3,.
CCOC(=O)N1CCN(C(=O)CSc2nnc(COc3ccc(Cl)cc3)o2)CC1,5.8*,2
Cc1ccnc(N=Cc2c(O)ccc3oc4c(c23)CCCC4)c1,-2,.
OCCN=C1CCCc2c1[nH]c1ccc(Br)cc21,5.2*,.
COc1ccc(N(C(=O)Cn2cnc3ccccc32)C(C(=O)NC2CCCCC2)c2ccccc2)cc1 (stereo not given),13*,.
Cc1ccc(OCc2nc(-c3ccc(Cl)cc3)n[nH]2)cc1,5.4*,8
O=C1CC(N2CCC(c3nc4ccccc4o3)CC2)C(=O)N1c1cc(Cl)cc(Cl)c1 (stereo not given),8.2*,5
Clc1ccc(CSc2ncn[nH]2)cc1,5.9*,-2
CCN(CC)S(=O)(=O)c1ccc(N=NC2=C(O)CCCC2=O)cc1,-3,.
SMILES,MRP1 act,MRP reversal
COc1ccc(-c2nc(-c3cccc(C)c3)no2)cc1OC,5.5*,-23
O=C(Nc1ncc(Cc2ccc(C(F)(F)F)cc2)s1)c1ccc(-c2cccc([N+](=O)[O-])c2)o1,5.0*,.
Cc1ccc(NC(=S)NNC(=O)CSc2nc3ccccc3c(=O)n2-c2ccc(C)cc2)cc1,-1,.
CC(/C=C1\SC(=S)N(NC(=O)c2ccc(O)cc2)C1=O)=C\c1ccccc1,7.9*,.
CCN(CC)S(=O)(=O)c1cccc(C(=O)Nc2cc(C)cc(C)c2)c1,-1,-7
CCOc1ccc(Br)cc1S(=O)(=O)Nc1ccc(NC(=O)c2ccccc2F)cc1,-2,.
Cc1ccc(Cl)cc1N1CCN(Cc2nc3ccsc3c(=O)[nH]2)CC1,-3,.
CS(=O)(=O)N1N=C(c2ccco2)CC1c1ccc(Cl)cc1 (stereo not given),1,.
COc1cccc(/C=C2/SC(=S)N(CC(=O)Nc3nnc(C)s3)C2=O)c1,8.8*,.
CC(C)c1ccc(OCC(=O)NCCO)cc1,2,.
Cn1c(=O)c2c(nc(CN3CCN(c4ccccc4)CC3)n2Cc2ccccc2Cl)n(C)c1=O,-3,-37
O=C(O)CCC(=O)Nc1ccccc1C(=O)NCCc1ccccc1,0,.
Cc1nc(SCCO)c2oc3ccccc3c2n1,-1,13
CCOc1ccccc1N1CCN(c2nc3ccccc3nc2C(C#N)C(=O)OC(C)C)CC1 (stereo not given),.,2
COc1ccc(/C=N\NC(=O)c2cc(O)c(O)c(O)c2)cc1CN1CCN(c2ccc(F)cc2)CC1,12*,.
COc1ccc(C(=O)NCc2ccccc2)cc1S(=O)(=O)N1CCCc2ccccc21,5.4*,.
COc1ccc(/C=N/NC(=O)c2ccc(C)cc2)cc1CN1CCN(c2ccc(F)cc2)CC1,-4,.
CNC(=S)N1N=C(c2ccc(Br)cc2)CC1c1ccc(Br)cc1 (stereo not given),-1,.
CCOC(=O)CSc1nnc2n1C(C)(C)Cc1ccccc1-2,-1,-10
O=C(NNc1ccc(Cl)nn1)c1ccc(Cl)cc1,-2,.
CCOC(=O)C(Oc1ccc2c(-c3ccccc3)cc(=O)oc2c1C)c1ccccc1 (stereo not given),4.7*,.
CCCCCCCOc1ccc(-c2ccc(C#N)cn2)cc1,5.1*,.
COc1ccc(NC(=O)CCCC2CCCCC2)cc1S(=O)(=O)N1CCCCC1,5.7*,.
O=C(O)c1ccc(N/N=C/c2ccc(F)c(F)c2)cc1,7.3*,.
O=C(N/N=C/c1ccccn1)c1cc(-c2ccc3ccccc3c2)n[nH]1,7.5*,.
SMILES,MRP1 act,MRP reversal
Cc1ccc(NC(=O)CC2SC(=O)N(c3ccccc3)C2=O)cc1 (stereo not given),2,-8
Cc1noc(/C=C/N(C)C)c1S(=O)(=O)N1CCCC(C(=O)NC2CCCCC2C)C1 (stereo not given),8.6*,-6
Cn1c(=O)c(NCCc2ccccc2)c2c3c(cccc31)C(=O)c1ccccc1-2,-4,64*
COC(=O)C1C(=O)c2c([nH]c(C(=O)OC3CCCC3C)c2C)CC1C (stereo not given),1,-9
Cc1ccc(/C=N/NC(=S)N2CCOCC2)cc1,4,.
COc1cc2c(cc1NC(=O)c1cc(-c3ccccn3)nc3ccccc13)oc1ccccc12,-4,.
O=C(c1cn(-c2ccccc2)nc1-c1cccs1)N1CCN(c2ccccn2)CC1,-1,-15
Cc1noc(/C=C/N(C)C)c1S(=O)(=O)N1CCCC(C(=O)NC2CCCCC2)C1 (stereo not given),9.3*,-14
COC(=O)c1sccc1NC(=O)COc1ccc(Cl)cc1Cl,-1,.
COc1ccccc1C(=O)NNC(=S)NC(=O)c1ccco1,-2,.
CC1=NN(c2ccccc2)C(=O)C1(C)[N+](=O)[O-] (stereo not given),0,.
O=C1C(=O)N(O)C2CCCCC2N1O (stereo not given),0,.
O=C(/C=C/c1cccs1)Nc1ccc(N2CCOCC2)c(S(=O)(=O)Nc2ccccc2Cl)c1,-2,.
CCOC(=O)C1(CCSC)NC(c2ccco2)C2C(=O)N(C)C(=O)C21 (stereo not given),-3,20
COC(=O)c1ccc(OC)c(CSc2nnc(COc3ccccc3)o2)c1,1,11
Cc1ccc(C(=O)c2coc3cc([N+](=O)[O-])c(O)c([N+](=O)[O-])c23)cc1,-2,.
COC(=O)c1sc(NC(=S)NC(=O)c2ccccc2)nc1C,-2,.
COc1ccc(NC(=O)CC2C(=O)N(c3ccc(OC)cc3)C(=O)N2CCc2cccs2)cc1 (stereo not given),4,.
N#Cc1ccc(-c2ccc(OCC(=O)NCC(=O)Nc3ccc(F)c(F)c3F)cc2)cc1,-1,.
Cc1nc(N2CCOCC2)c(C#N)c2c1COC(C)(C)C2,-5,-2
CCc1nnc(NC(=O)CCC(=O)NCCc2ccc(OC)c(OC)c2)s1,-1,.
CCc1ccc(N2C(=O)CC(N(CC3CCCO3)C(=O)/C=C/C(=O)O)C2=O)cc1 (stereo not given),1,.
